Laboratory results published in PubChem BioAssay.
Where “and” joins values, the source holds several entries; their conditions need not be identical. Identical values can stand only once. Inconclusive results are not listed. Calls of active or inactive are those of the source.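 How the source made its calls, unless noted: active means normalized viability below 100% at a tested concentration; inactive means the rest.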

Tests used:
[1] = growth inhibition of DIPG glioma cells, dose response, cell-based, SU-DIPG-XIII, MIPE4.0, CellTiter-Glo, qHTS (AID 1347061; cut-off not given, nearly all actives have AC50 up to about 37 µM;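 further: cells exposed to compound for 48 hours before readout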); settings: SU-DIPG-XIII viability, CellTiter-Glo ATP luminescence
[2] = growth inhibition of DIPG glioma cells, dose response, cell-based, SU-DIPG-IV, MIPE4.0, CellTiter-Glo, qHTS (AID 1347063; cut-off not given, nearly all actives have AC50 up to about 30 µM;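 further: compound exposure lasted 48 hours before the viability readout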); settings: SU-DIPG-IV viability, CellTiter-Glo ATP luminescence
[3] = viability loss in pontine glioma line – cell-based, SU-DIPG-XXV, MIPE5.0, CellTiter-Glo, qHTS, dose response (AID 1347065; cut-off not given, nearly all actives have AC50 up to about 26 µM;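 further: cells exposed to compound for 48 hours before ATP readout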); settings: CellTiter-Glo ATP luminescence
[4] = SU-DIPG-VI glioma cell viability, MIPE4.0 library, CellTiter-Glo luminescence, qHTS (AID 1347066; cut-off not given, nearly all actives have AC50 up to about 30 µM;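 further: cells exposed to compound for 48 hours before readout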); settings: CellTiter-Glo ATP luminescence
[5] = JHH-DIPG-1 glioma cell viability, MIPE5.0 library, CellTiter-Glo luminescence, qHTS (AID 1347067; cut-off not given, nearly all actives have AC50 up to about 26 µM;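 further: cells exposed to compound for 48 hours before readout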); settings: JHH-DIPG-1 glioma viability, CellTiter-Glo ATP luminescence
[6] = sensitizers of A549 cells to miR-34 induction, primary screen, imaging, A549 dox-inducible miR-34, nuclei and caspase counts (AID 1347080;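 active means compounds whose cell count with miR-34 switched on is under 0.7 times the count with it off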); settings: A549 miR-34 inducible, Hoechst nuclei count, 48 h
[7] = survival rescue of mitochondrial mutant cells in low glucose, primary screen, MELAS cybrids, Rieske KO mouse fibroblasts, CellTiter-Glo (AID 1508586;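 active means mean z-score across replicates of 1.96 or higher in either the MELAS or the Rieske mutant cell line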;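 further: z relative to plate mean and SD of compound and empty wells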)
[8] = SU-DIPG-XXV glioma cell viability, MIPE5.0 library, qHTS (AID 1347068; cut-off not given, nearly all actives have IC50 up to about 30 µM)
[9] = modifiers of HSF1 nuclear foci, imaging, Selleck Cancer Library (AID 1347162; in the data active means plate-normalised HSF1 focus index below about 0.46); settings: human cells, at 10 µM; SSMD: measured here: HSF1 foci SSMD mean; cell count: measured here: cell number; plate-normalised HSF1 focus index: stronger effect = lower value
[10] = ovarian cancer cell viability with rucaparib, profiling panel, oncology-focused library, rucaparib conditional (AID 1508598); settings: patient-derived ovarian cancer cells, CellTiter-Glo viability, 144 h, stronger effect = lower value
[11] = growth inhibition of DIPG glioma cells, dose response, cell-based, JHH-DIPG-1, MIPE4.0, CellTiter-Glo, qHTS (AID 1347062; cut-off not given, nearly all actives have AC50 up to about 27 µM;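 on AC50: cells exposed to compound for two days before readout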); settings: JHH-DIPG-1 viability, CellTiter-Glo ATP luminescence
[12] = stronger effect = lower value, cell number ratio, induced over uninduced
[13] = measured here: relative caspase fold change +Dox/-Dox
[14] = measured here: total cells with miR-34 induction, stronger effect = lower value
[15] = measured here: total cells without miR-34 induction
[16] = MELAS cybrid survival, CellTiter-Glo 48 h, stronger effect = higher value
[17] = Rieske KO mouse fibroblast survival, CellTiter-Glo 72 h
[18] = at 0.000305 µM, OCI-C5x cells, with rucaparib 10 µM, 100% = cells with rucaparib alone
[19] = at 0.000305 µM, OCI-C5x cells, without rucaparib
[20] = at 0.000305 µM, OCI-P5x cells, with rucaparib 20 µM, 100% = cells with rucaparib alone
[21] = at 0.000305 µM, OCI-P5x cells, without rucaparib
[22] = at 0.00122 µM, OCI-C5x cells, with rucaparib 10 µM, 100% = cells with rucaparib alone
[23] = at 0.00122 µM, OCI-C5x cells, without rucaparib
[24] = at 0.00122 µM, OCI-P5x cells, with rucaparib 20 µM, 100% = cells with rucaparib alone
[25] = at 0.00122 µM, OCI-P5x cells, without rucaparib
[26] = at 0.00488 µM, OCI-C5x cells, with rucaparib 10 µM, 100% = cells with rucaparib alone
[27] = at 0.00488 µM, OCI-C5x cells, without rucaparib
[28] = at 0.00488 µM, OCI-P5x cells, with rucaparib 20 µM, 100% = cells with rucaparib alone
[29] = at 0.00488 µM, OCI-P5x cells, without rucaparib
[30] = at 0.0195 µM, OCI-C5x cells, with rucaparib 10 µM, 100% = cells with rucaparib alone
[31] = at 0.0195 µM, OCI-C5x cells, without rucaparib
[32] = at 0.0195 µM, OCI-P5x cells, with rucaparib 20 µM, 100% = cells with rucaparib alone
[33] = at 0.0195 µM, OCI-P5x cells, without rucaparib
[34] = at 0.0781 µM, OCI-C5x cells, with rucaparib 10 µM, 100% = cells with rucaparib alone
[35] = at 0.0781 µM, OCI-C5x cells, without rucaparib
[36] = at 0.0781 µM, OCI-P5x cells, with rucaparib 20 µM, 100% = cells with rucaparib alone
[37] = at 0.0781 µM, OCI-P5x cells, without rucaparib
[38] = at 0.313 µM, OCI-C5x cells, with rucaparib 10 µM, 100% = cells with rucaparib alone
[39] = at 0.313 µM, OCI-C5x cells, without rucaparib
[40] = at 0.313 µM, OCI-P5x cells, with rucaparib 20 µM, 100% = cells with rucaparib alone
[41] = at 0.313 µM, OCI-P5x cells, without rucaparib
[42] = at 1.25 µM, OCI-C5x cells, with rucaparib 10 µM, 100% = cells with rucaparib alone
[43] = at 1.25 µM, OCI-C5x cells, without rucaparib
[44] = at 1.25 µM, OCI-P5x cells, with rucaparib 20 µM, 100% = cells with rucaparib alone
[45] = at 1.25 µM, OCI-P5x cells, without rucaparib
[46] = at 5 µM, OCI-C5x cells, with rucaparib 10 µM, 100% = cells with rucaparib alone
[47] = at 5 µM, OCI-C5x cells, without rucaparib
[48] = at 5 µM, OCI-P5x cells, with rucaparib 20 µM, 100% = cells with rucaparib alone
[49] = at 5 µM, OCI-P5x cells, without rucaparib

CC(O)(C#Cc1ccc2c(c1)N(c1nc(N)ncc1Cl)CC2)c1nccs1 (configuration not stated)
active: AC50 [1] 16.6 µM | AC50 [2] 16.6 µM | AC50 [3] 13.2 µM | AC50 [5] 18.6 µM
inactive: outcome [4]

O=c1cc(-c2ccc(O)c(O)c2)oc2cc(O)cc(O)c12
7040 and 6030 and 8740: cell count [6, 14]
1.18 and 0.969 and 1.11: fold change [6, 13]
-0.97 and -0.213: z-score [7, 17]
8620 and 6020 and 9220: cell count [6, 15]
inactive: outcome [1] | outcome [2] | outcome [4] | fold change [6, 12] 0.817 and 1 and 0.947 | z-score [7, 16] -0.397 and 1.32

CC(C)OC(=O)C1=CN(C(=O)c2ccc(F)c(F)c2)CC(C)(C)c2c1[nH]c1ccccc21
0.0698: z-score [7, 17]
7570: cell count [6, 14]
inactive: outcome [1] | outcome [3] | outcome [4] | outcome [5] | outcome [8] | fold change [6, 12] 0.997 | plate-normalised HSF1 focus index [9] 1.17 | z-score [7, 16] -0.00254 | viability [10, 18] 123% | viability [10, 19] 126% | viability [10, 20] 115% | viability [10, 21] 112% | viability [10, 22] 116% | viability [10, 23] 130% | viability [10, 24] 117% | viability [10, 25] 110% | viability [10, 26] 128% | viability [10, 27] 128% | viability [10, 28] 111% | viability [10, 29] 115% | viability [10, 30] 108% | viability [10, 31] 126% | viability [10, 32] 118% | viability [10, 33] 115% | viability [10, 34] 112% | viability [10, 35] 128% | viability [10, 36] 115% | viability [10, 37] 116% | viability [10, 38] 125% | viability [10, 39] 131% | viability [10, 40] 113% | viability [10, 41] 114% | viability [10, 42] 114% | viability [10, 43] 122% | viability [10, 44] 114% | viability [10, 45] 106% | viability [10, 46] 125% | viability [10, 47] 118% | viability [10, 48] 114% | viability [10, 49] 113%
7100: cell count [9]
3.1: SSMD [9]
7590: cell count [6, 15]
0.501: fold change [6, 13]
active: AC50 [2] 26.4 µM

CN(C)c1cc(NC(=O)CNC(C)(C)C)c(O)c2c1C[C@H]1C[C@H]3[C@H](N(C)C)C(=O)C(C(N)=O)=C(O)[C@@]3(O)C(=O)C1=C2O
inactive: outcome [1] | outcome [11] | outcome [4] | z-score [7, 16] 0.577
0.0397: z-score [7, 17]

O=C(NOC[C@H](O)CO)c1ccc(F)c(F)c1Nc1ccc(I)cc1F
2470: cell count [6, 15]
7460: cell count [9]
2530: cell count [6, 14]
inactive: outcome [4] | fold change [6, 12] 1.03 | plate-normalised HSF1 focus index [9] 1.21 | viability [10, 18] 115% | viability [10, 19] 103% | viability [10, 22] 110% | viability [10, 23] 103% | viability [10, 26] 111% | viability [10, 27] 101% | viability [10, 30] 111% | viability [10, 34] 120%
2.04: fold change [6, 13]
3.29: SSMD [9]
active: AC50 [1] 1.05 µM | AC50 [11] 2.35 µM | viability [10, 20] 79.9% | viability [10, 21] 86.4% | viability [10, 24] 73.1% | viability [10, 25] 80% | viability [10, 28] 60% | viability [10, 29] 73.8% | viability [10, 31] 96.8% | viability [10, 32] 51.1% | viability [10, 33] 67.5% | viability [10, 35] 94.3% | viability [10, 36] 46.8% | viability [10, 37] 62.3% | viability [10, 38] 98.2% | viability [10, 39] 86.8% | viability [10, 40] 41% | viability [10, 41] 50.2% | viability [10, 42] 66.9% | viability [10, 43] 68.4% | viability [10, 44] 40.4% | viability [10, 45] 44.1% | viability [10, 46] 34.4% | viability [10, 47] 37.4% | viability [10, 48] 30.5% | viability [10, 49] 38.4%

Cc1c(NC(=O)c2ccc(C(C)(C)C)cc2)cccc1-c1cn(C)c(=O)c(Nc2ccc(C(=O)N3CCOCC3)cc2)n1
-0.156: z-score [7, 17]
inactive: outcome [1] | outcome [4] | outcome [8] | fold change [6, 12] 1.11 | z-score [7, 16] -0.54
0.695: fold change [6, 13]
4900: cell count [6, 15]
5460: cell count [6, 14]
active: AC50 [2] 10.5 µM

COc1ccc2cc(-c3nc(-c4ccc(S(C)=O)cc4)[nH]c3-c3ccncc3)ccc2c1 (configuration not stated)
7650: cell count [6, 14]
5750: cell count [6, 15]
6890: cell count [9]
4.96: SSMD [9]
0.971: z-score [7, 17]
0.892: fold change [6, 13]
active: AC50 [3] 14.8 µM | viability [10, 22] 95.3% | viability [10, 27] 95.5% | viability [10, 29] 96.1% | viability [10, 30] 96.9% | viability [10, 32] 91.1% | viability [10, 33] 90.7% | viability [10, 36] 95.6% | viability [10, 37] 95.1% | viability [10, 40] 87.7% | viability [10, 41] 93.7% | viability [10, 45] 84% | viability [10, 48] 26.6% | viability [10, 49] 26.9%
inactive: outcome [1] | outcome [4] | fold change [6, 12] 1.33 | plate-normalised HSF1 focus index [9] 1.27 | z-score [7, 16] -0.573 | viability [10, 18] 108% | viability [10, 19] 102% | viability [10, 20] 107% | viability [10, 21] 103% | viability [10, 23] 101% | viability [10, 24] 107% | viability [10, 25] 105% | viability [10, 26] 106% | viability [10, 28] 103% | viability [10, 31] 107% | viability [10, 34] 104% | viability [10, 35] 109% | viability [10, 38] 145% | viability [10, 39] 122% | viability [10, 42] 122% | viability [10, 43] 148% | viability [10, 44] 106% | viability [10, 46] 110% | viability [10, 47] 113%
